{
  "source": "PubChem BioAssay (Tox21)",
  "note": "Records with an inconclusive call do not appear. Unmarked numbers belong to inactive results. Active and inactive are the calls of the source. The call rests on the fitted dose curve; in most records, active means well fitted activation curve with a large enough effect; inconclusive means small, poorly fitted or top-dose-only effect; inactive means flat fitted curve, though single readings scatter. Non-standard residues stand in square brackets, D forms with d. Residues, ends and D or L forms follow the SMILES beside them. Orn = NCCC[C@H](N)C(=O)O",
  "data": [
    {"experiment": "qHTS assay to identify small molecule phospholipidosis (PLD) inducers (AID 1259344); further: on the % scale 0 is the no-effect control and ±100 the full control effect", "settings": "HepG2 phospholipidosis, LipidTOX Red imaging, 24 h; series mostly up to 38.3 µM; PLD induction: at the top concentration", "outline": "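HepG2 cells grown on collagen I take up LipidTOX Red while exposed to compound for 24 h; after fixation they are imaged at 20x and pit metrics are extracted.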", "values": [
      {"smiles": "CC(C)c1ncc([N+](=O)[O-])n1C", "PLD induction": "-1.05%"},
      {"smiles": "CO[C@H]1C[C@H](O[C@H]2[C@H](C)[C@@H](O[C@@H]3O[C@H](C)C[C@H](N(C)C)[C@H]3O)[C@@H](C)C[C@]3(CO3)C(=O)[C@H](C)[C@@H](O)[C@@H](C)[C@@H](C)OC(=O)[C@@H]2C)O[C@@H](C)[C@@H]1O", "PLD induction": "0.285% [at 15.5 µM]"},
      {"smiles": "CC(C)(C)C(=O)OCC(=O)[C@H]1CC[C@H]2[C@@H]3CCC4=CC(=O)CC[C@]4(C)[C@H]3CC[C@]12C", "PLD induction": "-0.848%"},
      {"smiles": "CC[C@@]1([C@@H]2O[C@@H]([C@H]3O[C@@](O)(CO)[C@H](C)C[C@@H]3C)C[C@@H]2C)CC[C@H]([C@]2(C)CC[C@]3(C[C@H](O)[C@@H](C)[C@@H]([C@@H](C)[C@@H](OC)[C@H](C)C(=O)O)O3)O2)O1", "note": "(stereo in doubt)", "Potency": "inactive"},
      {"smiles": "N=C(N)n1cccn1", "PLD induction": "-0.953%"},
      {"smiles": "C=C1[C@H](CO)[C@@H](O)C[C@@H]1n1cnc2c(=O)[nH]c(N)nc21", "PLD induction": "2.21%"},
      {"smiles": "Cc1ccc(C(C)(C)c2ccc(C)cc2)cc1", "PLD induction": "-0.975%"},
      {"smiles": "O=C(O)c1cc(O)c2c(c1)[C@H]([C@H]1c3cc(C(=O)O)cc(O)c3C(=O)c3c(O[C@@H]4O[C@H](CO)[C@@H](O)[C@H](O)[C@H]4O)cccc31)c1cccc(O[C@@H]3O[C@H](CO)[C@@H](O)[C@H](O)[C@H]3O)c1C2=O", "PLD induction": "-0.241%"},
      {"smiles": "CCN(CC)C(=S)S", "PLD induction": "-0.588%"},
      {"smiles": "CC(C)CCC[C@@H](C)[C@H]1CC[C@H]2[C@@H]3CC=C4C[C@@H](O)CC[C@]4(C)[C@H]3CC[C@]12C", "PLD induction": "-1.5%"},
      {"smiles": "CCN(CC)C(=O)[C@]1(c2ccccc2)C[C@@H]1CN", "PLD induction": "1.32%"},
      {"smiles": "CO/N=C(\\C(=O)N[C@@H]1C(=O)N2C(C(=O)[O-])=C(C[n+]3cccc4c3CCC4)CS[C@H]12)c1csc(N)n1", "PLD induction": "-0.257%"},
      {"smiles": "CNC(=O)OCc1cccc(COC(=O)NC)n1", "PLD induction": "-0.816%"},
      {"smiles": "CN[C@H](CC(C)C)C(=O)N[C@H]1C(=O)N[C@@H](CC(N)=O)C(=O)N[C@H]2C(=O)N[C@H]3C(=O)N[C@H](C(=O)N[C@@H](C(=O)O)c4cc(O)cc(O)c4-c4cc3ccc4O)[C@H](O)c3ccc(c(Cl)c3)Oc3cc2cc(c3O[C@@H]2O[C@H](CO)[C@@H](O)[C@H](O)[C@H]2O[C@H]2C[C@](C)(N)C(O)[C@H](C)O2)Oc2ccc(cc2Cl)[C@H]1O", "note": "(stereo partly specified)", "Potency": "inactive"},
      {"smiles": "COc1ccc([C@@H]2CC(=O)c3c(O)cc(O[C@@H]4O[C@H](CO[C@@H]5O[C@@H](C)[C@H](O)[C@@H](O)[C@H]5O)[C@@H](O)[C@H](O)[C@H]4O)cc3O2)cc1O", "PLD induction": "-0.0576% [at 15.5 µM]"},
      {"smiles": "C[C@H](NCCc1ccc(O)cc1)[C@H](O)c1ccc(O)cc1", "PLD induction": "-0.415%"},
      {"smiles": "O=C1CCC(c2ccccc2)(C2CCN(Cc3ccccc3)CC2)C(=O)N1", "note": "(stereo unspecified)", "PLD induction": "1.48%"},
      {"smiles": "CCN(CC)CC#CCOC(=O)C(O)(c1ccccc1)C1CCCCC1", "note": "(stereo unspecified)", "PLD induction": "11.8%"},
      {"smiles": "CO/N=C(\\C(=O)N[C@@H]1C(=O)N2C(C(=O)O)=C(CSc3cnns3)CS[C@H]12)c1csc(N)n1", "PLD induction": "-0.543%"},
      {"smiles": "CCOC(=O)Cc1ccc(-c2ccccc2)cc1", "PLD induction": "-0.178%"},
      {"smiles": "CC1(C)C[C@@H]1C(=O)N/C(=C\\CCCCSC[C@H](N)C(=O)O)C(=O)O", "Potency": "inactive"},
      {"smiles": "NS(=O)(=O)c1cc(Cl)c(Cl)c(S(N)(=O)=O)c1", "PLD induction": "3.02% [at 15.5 µM]"},
      {"smiles": "NCC[C@H](O)C(=O)N[C@@H]1C[C@H](N)[C@@H](O[C@H]2O[C@H](CN)CC[C@H]2N)[C@H](O)[C@H]1O[C@H]1O[C@H](CO)[C@@H](O)[C@H](N)[C@H]1O", "PLD induction": "0.0613%"},
      {"smiles": "CC(C)C[C@@H]1NC(=O)[C@H](CCCN)NC(=O)[C@H](C(C)C)NC(=O)[C@@H]2CCCN2C(=O)[C@@H](Cc2ccccc2)NC(=O)[C@H](CC(C)C)NC(=O)[C@H](CCCN)NC(=O)[C@H](C(C)C)NC(=O)[C@@H]2CCCN2C(=O)[C@@H](Cc2ccccc2)NC1=O", "note": "(cyclo(V[Orn]L[dF]PV[Orn]L[dF]P))", "PLD induction": "-0.87%"},
      {"smiles": "CCN(CC)CCn1c(=O)c(Cc2ccc(OC)cc2)nc2ccccc21", "PLD induction": "1.39% [at 7.66 µM]"},
      {"smiles": "O=C(O)c1ccccc1O", "Potency": "inactive"}
    ]}
  ]
}
